Laboratory results reported in PubChem BioAssay (NCI).
Compounds without any hit were thinned out: in the full panel of roughly 83,000, 20% have a hit.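 Growth was measured after 48 h exposure to one concentration of compound in 96-well plates. Values under 10 count as active.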 Active and inactive are the calls of the source.

Tested on: MDA-MB-435 melanoma
Assay: NCI-60 one-dose screen, 48 h (100 = growth as untreated, 0 = no growth, -100 = all killed)
Details: 10 µM unless noted

Row | Compound | growth
1 | Cc1cc(NC(=O)c2ccccc2)c(Cl)cc1N | 97.4% (inactive)
2 | O=C1C=C[C@H](O)[C@@]2(CO)O[C@@H]12 | 77% (inactive)
3 | Oc1cc(O)c2c(c1)O[C@H](c1ccc(O)c(O)c1)[C@@H](O)C2 | 104% (inactive)
4 | C(=C\c1ccncc1)/c1ccncc1 | 110% (inactive)
5 | CCOC(=O)c1cc(C)[nH]c(=O)c1C#N | 86% (inactive)
6 | NC(CCl)=NCC12CC3CC(CC(C3)C1)C2 | -3.63% (active)
7 | COC1=C(OC)C(=O)C(SC/C=C(\C)CCCC(C)CCCC(C)CCCC(C)C)=CC1=O (stereo not drawn) | 18.5% (inactive)
8 | COc1ccc(Br)c2c1C(=O)CC2 | 116% (inactive)
9 | N#C/C(=C\c1ccc(C#N)cc1)C(=O)c1ccccc1 | 107% (inactive)
10 | CN1CCCN(C(c2ccccc2)c2ccc(Cl)cc2)CC1 (stereo not drawn) | 89.6% (inactive)

Tested on: SW-620 colon
Assay: as above
Details: 10 µM unless noted

Row | Compound | growth
11 | CCOC(=O)/C(C#N)=C\c1c[nH]c2ccccc12 | 115% (inactive)
12 | CC(=O)N(C)N=Nc1ccc(C)cc1 | 98.6% (inactive)
13 | COc1cc(C(=O)N2CCN(c3ccccc3)CC2)c2ccccc2n1 | 25.2% (inactive)
14 | CCOC(=O)c1ccc(NC(=O)Nc2nccs2)cc1 | 16.5% (inactive)
15 | O=c1n(CC2CO2)c(=O)n(CC2CO2)n1CC1CO1 (stereo not drawn) | 66.3% (inactive)
16 | CCCCCCCCCCCCSC1=C(Cl)C(=O)C(OC)=C(OC)C1=O | 27.5% (inactive)
17 | Cc1ccc(N2C(=O)c3cccc4c(N)c(S(=O)(=O)O)cc(c34)C2=O)cc1 | 109% (inactive)
18 | S=C=Nc1ccc2ccccc2c1 | 105% (inactive)
19 | Oc1cccnc1CN1CCCC1 | 105% (inactive)
20 | O=C1C=C(c2ccccc2)C(O)(c2ccccc2)C1 (stereo not drawn) | 108% (inactive)
21 | Cc1cc(C)cc(OCC(=O)O)c1 | 109% (inactive)
22 | Cc1cccc(C)c1NC(=S)/N=C\c1c(O)[nH]c(=O)[nH]c1=O | 105% (inactive)
23 | NNC(=O)N/N=C1\C(=O)N(c2nccs2)C(=O)C(=O)C1c1nc2ccccc2s1 (stereo not drawn) | 96.1% (inactive)
24 | O=[N+]([O-])c1c(O)c(CNCCCO)cc(CNCCCO)c1O | 96.3% (inactive)
25 | O=C1Nc2ccccc2/C1=C\c1ccccc1O | 95.8% (inactive)
26 | CN(C)c1ccc2c(N(C)C)cc(N(C)C)nc2c1 | 51.6% (inactive)
27 | Cc1cccc(-[n+]2noc(N)n2)c1 | 86.3% (inactive)
28 | O=S(Cc1ccccc1)/C(=C/NC(=S)Nc1cc(Cl)ccc1Cl)c1ccccc1 (stereo not drawn) | 107% (inactive)
29 | CCNC(=O)OCCc1c2ccccc2nc2ccccc12 | 101% (inactive)

Row | Compound | growth
30 | CCCCn1cnc2c(=O)[nH]cnc21 | 117% (inactive)
31 | Cc1cc(CC(=O)NCCO)n(CCO)c(=O)c1 | 98% (inactive)
32 | CCCCCCCCCCC(=O)CCCCCCCCCC | 104% (inactive)
33 | NC(=S)c1c(N)n(C2OC(CO)C(O)C2O)c2ncnc(N)c12 (stereo not drawn) | -18.3% (active)
34 | NC(=S)N/N=C/c1ccc(OC(=O)COc2ccccc2)cn1 | 49% (inactive)
35 | CCOC(=O)CNC(=O)Sc1ccc(C(C)(C)C)cc1 | 108% (inactive)
36 | c1ccc(Nc2ccccn2)nc1 | 108% (inactive)
37 | C[n+]1c(/C=C\C=C\N2CCCCC2)sc2ccccc21 | 12.5% (inactive)
38 | CCC(=O)C1C(=O)c2ccccc2C1=O | 113% (inactive)
39 | Cc1cc(NC(=O)c2ccccc2)c(Cl)cc1N | 106% (inactive)
40 | O=C1C=C[C@H](O)[C@@]2(CO)O[C@@H]12 | 13.9% (inactive)
41 | Oc1cc(O)c2c(c1)O[C@H](c1ccc(O)c(O)c1)[C@@H](O)C2 | 106% (inactive)
42 | C(=C\c1ccncc1)/c1ccncc1 | 104% (inactive)
43 | CCOC(=O)c1cc(C)[nH]c(=O)c1C#N | 107% (inactive)
44 | NC(CCl)=NCC12CC3CC(CC(C3)C1)C2 | 3.96% (active)
45 | COC1=C(OC)C(=O)C(SC/C=C(\C)CCCC(C)CCCC(C)CCCC(C)C)=CC1=O (stereo not drawn) | 18.7% (inactive)
46 | COc1ccc(Br)c2c1C(=O)CC2 | 123% (inactive)
47 | N#C/C(=C\c1ccc(C#N)cc1)C(=O)c1ccccc1 | 109% (inactive)
48 | CN1CCCN(C(c2ccccc2)c2ccc(Cl)cc2)CC1 (stereo not drawn) | 85.9% (inactive)
